The text below walks through data of PubChem BioAssay (NCI).

About 79,000 compounds went through this panel and 15% of them were active in at least one assay; those are over-represented in the sample as a whole. A number with no mark means an inactive call. Active and inactive are the calls of the source. Rule as the data show it: active = growth inhibition above about 70%; inactive = the rest.

Experiment [1] is described as follows: NCI Yeast Anticancer Drug Screen. Data for the rad50 strain (AID 155).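 Also: 0% = growth of vehicle-only cultures of the same strain.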 The note with it: S. cerevisiae rad50 strain growth inhibition, hits give high values. In short, it runs like this: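 Growth of the mutant yeast was measured after compound exposure and referenced to vehicle-treated cultures.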
Experiment [2] can be described thus: NCI Yeast Anticancer Drug Screen. Data for the mec2-1 strain (AID 157). Conditions: S. cerevisiae mec2-1 strain, hits give high values. In short, it runs like this: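 Yeast mec2-1 mutant treated with compound. Readout: growth inhibition vs vehicle controls.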
Experiment [3] can be described thus: NCI Yeast Anticancer Drug Screen. Data for the sgs1 mgt1 strain (AID 161).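 Also: 0% = growth of cultures given vehicle only.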 The note with it: S. cerevisiae sgs1 mgt1 strain, hits give high values. In short, it runs like this: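 Test agents were incubated with a DNA-repair-mutant yeast strain. Growth was then read and compared against vehicle-treated controls.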
The nature of experiment [4]: NCI Yeast Anticancer Drug Screen. Data for the cln2 rad14 strain (AID 165).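 Also: 0% = growth equal to vehicle treated cultures.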 The note with it: S. cerevisiae cln2 rad14 strain, hits give high values. In short, it runs like this: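 cln2 rad14 yeast strain; compound exposure; growth inhibition read vs vehicle controls.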
A short description of experiment [5]: NCI Yeast Anticancer Drug Screen. Data for the bub3 strain (AID 167). Conditions: S. cerevisiae bub3 mutant strain, hits give high values. In short, it runs like this: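 Whole-cell yeast assay. The mutant strain was incubated with compounds, and growth inhibition was determined by comparison with vehicle-treated cells.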
Experiment [6] can be described thus: NCI Yeast Anticancer Drug Screen. Data for the mlh1 rad18 strain (AID 175). Conditions: S. cerevisiae mlh1 rad18 strain growth inhibition, hits give high values. The essentials: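 Yeast w/ defined DNA-repair lesions; compound exposure; growth vs vehicle controls → % inhibition.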
[7] abbreviates: at 5.0 µM (retest, dose inferred, filed as 0.5).
Where [8] appears, read: at 50.0 µM (retest, dose inferred, filed as 5.0).

With `NC(=O)NOC(=O)c1ccccc1`, the growth inhibition is 42% in experiment [1] (setting [7]); 97% (active) in experiment [1] (setting [8]); 85.3% (active) in experiment [1] (at 50.0 µM); 6% in experiment [2] (setting [7]); 97% (active) in experiment [2] (setting [8]); 87.5% (active) in experiment [2] (at 50.0 µM). Moreover, the growth inhibition in experiment [3] (setting [7]) was 18%; in experiment [3] (setting [8]) it was 95% (active); in experiment [3] (at 50.0 µM) it was 87.4% (active); in experiment [4] (setting [7]), -7%; in experiment [4] (setting [8]) it was 96% (active); in experiment [4] (at 50.0 µM) it was 86.8% (active). Further, the growth inhibition in experiment [5] (setting [7]) was -4%; in experiment [5] (setting [8]) it was 95% (active); in experiment [5] (at 50.0 µM), 79.2% (active); in experiment [6] (setting [7]), 21%; in experiment [6] (setting [8]), 97% (active); in experiment [6] (at 50.0 µM) it was 96.8% (active).
With `C1C[OH+]CC[OH+]CCNCC[OH+]CC[OH+]CCN1.[Cl-].[Pt+4]`, the growth inhibition in experiment [1] (setting [7]) was 34%; in experiment [1] (setting [8]), 34%; in experiment [1] (at 50.0 µM), 86.8% (active); in experiment [2] (setting [7]) it was 34%; in experiment [2] (setting [8]), 34%; in experiment [2] (at 50.0 µM), 87.4% (active). Besides, the growth inhibition in experiment [3] (setting [7]) is 29%; in experiment [3] (setting [8]), 29%; in experiment [3] (at 50.0 µM), 84.8% (active); in experiment [4] (setting [7]), 29%; in experiment [4] (setting [8]), 29%; in experiment [4] (at 50.0 µM), 87.1% (active). The growth inhibition in experiment [5] (setting [7]) was 10%; in experiment [5] (setting [8]), 10%; in experiment [5] (at 50.0 µM), 86.2% (active); in experiment [6] (setting [7]), 43%; in experiment [6] (setting [8]) it was 43%; in experiment [6] (at 50.0 µM) it was 84.2% (active).
As to `CC/C(=C\c1cccc(OC)c1)c1ccncc1`, the growth inhibition is 17% in experiment [1] (setting [7]); 84% (active) in experiment [1] (setting [8]); 94.7% (active) in experiment [1] (at 50.0 µM); 12% in experiment [2] (setting [7]); 92% (active) in experiment [2] (setting [8]); 94.2% (active) in experiment [2] (at 50.0 µM). The growth inhibition in experiment [3] (setting [7]) was 40%; in experiment [3] (setting [8]), 91% (active); in experiment [3] (at 50.0 µM), 95.3% (active); in experiment [4] (setting [7]) it was 14%; in experiment [4] (setting [8]), 81% (active); in experiment [4] (at 50.0 µM) it was 90.3% (active). Besides, the growth inhibition is 35% in experiment [5] (setting [7]); 89% (active) in experiment [5] (setting [8]); 94.8% (active) in experiment [5] (at 50.0 µM); 32% in experiment [6] (setting [7]); 87% (active) in experiment [6] (setting [8]); 93.9% (active) in experiment [6] (at 50.0 µM).
Take `O=C(CC(=O)c1cccnc1)c1cccnc1`: the growth inhibition was 6% in experiment [1] (setting [7]); 98% (active) in experiment [1] (setting [8]); 98.8% (active) in experiment [1] (at 50.0 µM); 9% in experiment [2] (setting [7]); 98% (active) in experiment [2] (setting [8]); 98% (active) in experiment [2] (at 50.0 µM). Moreover, the growth inhibition in experiment [3] (setting [7]) was 7%; in experiment [3] (setting [8]), 98% (active); in experiment [3] (at 50.0 µM), 98.5% (active); in experiment [4] (setting [7]) it was 5%; in experiment [4] (setting [8]), 98% (active); in experiment [4] (at 50.0 µM), 76.7% (active). In addition, the growth inhibition in experiment [5] (setting [7]) was 8%; in experiment [5] (setting [8]), 98% (active); in experiment [5] (at 50.0 µM), 97.7% (active); in experiment [6] (setting [7]), 7%; in experiment [6] (setting [8]), 98% (active); in experiment [6] (at 50.0 µM), 99% (active).
Take `Clc1ccc(C2SCc3nc4ccccc4n32)cc1Cl` (configuration not stated): the growth inhibition in experiment [1] (setting [7]) was -8%; in experiment [1] (setting [8]), 95% (active); in experiment [1] (at 50.0 µM), 97.2% (active); in experiment [2] (setting [7]) it was 1%; in experiment [2] (setting [8]), 97% (active); in experiment [2] (at 50.0 µM) it was 98.1% (active). The growth inhibition in experiment [3] (setting [7]) was 15%; in experiment [3] (setting [8]), 96% (active); in experiment [3] (at 50.0 µM), 98% (active); in experiment [4] (setting [7]) it was -16%; in experiment [4] (setting [8]) it was 95% (active); in experiment [4] (at 50.0 µM), 95.6% (active). For the same compound, the growth inhibition is 7% in experiment [5] (setting [7]); 96% (active) in experiment [5] (setting [8]); 96.8% (active) in experiment [5] (at 50.0 µM); 3% in experiment [6] (setting [7]); 96% (active) in experiment [6] (setting [8]); 95% (active) in experiment [6] (at 50.0 µM).
On to `CCOc1cc2c(cc1Cc1c(OC)cc(OC)cc1OC)OCO2`, for which the growth inhibition in experiment [1] (setting [7]) is 5%; in experiment [1] (setting [8]), 27%; in experiment [1] (at 50.0 µM), 46%; in experiment [2] (setting [7]), 3%; in experiment [2] (setting [8]) it was 31%; in experiment [2] (at 50.0 µM), 16.5%. Besides, the growth inhibition is 8% in experiment [3] (setting [7]); 57% in experiment [3] (setting [8]); 88% (active) in experiment [3] (at 50.0 µM); 4% in experiment [4] (setting [7]); 30% in experiment [4] (setting [8]); 46.8% in experiment [4] (at 50.0 µM). For the same compound, the growth inhibition in experiment [5] (setting [7]) is 4%; in experiment [5] (setting [8]), 63%; in experiment [5] (at 50.0 µM), 77.8% (active); in experiment [6] (setting [7]) it was 7%; in experiment [6] (setting [8]), 73% (active); in experiment [6] (at 50.0 µM), 83.3% (active).
Consider `CCOC(=O)CSC(=S)N1CCOCC1`, for which the growth inhibition in experiment [1] (setting [7]) is -3%; in experiment [1] (setting [8]) it was -2%; in experiment [1] (at 50.0 µM), 37%; in experiment [2] (setting [7]) it was -2%; in experiment [2] (setting [8]), -10%; in experiment [2] (at 50.0 µM), -9.1%. The growth inhibition in experiment [3] (setting [7]) is -4%; in experiment [3] (setting [8]) it was -6%; in experiment [3] (at 50.0 µM), -10.6%; in experiment [4] (setting [7]), -5%; in experiment [4] (setting [8]), -9%; in experiment [4] (at 50.0 µM), -32.2%. For the same compound, the growth inhibition in experiment [5] (setting [7]) is -1%; in experiment [5] (setting [8]), -6%; in experiment [5] (at 50.0 µM), -3.9%; in experiment [6] (setting [7]), -2%; in experiment [6] (setting [8]) it was 0%; in experiment [6] (at 50.0 µM) it was -29.2%.
`O=C(Cl)C(c1ccccc1)(c1ccccc1)c1ccccc1`: the growth inhibition in experiment [1] (setting [7]) was -3%; in experiment [1] (setting [8]), 98% (active); in experiment [1] (at 50.0 µM), 98.2% (active); in experiment [2] (setting [7]) it was 14%; in experiment [2] (setting [8]), 97% (active); in experiment [2] (at 50.0 µM), 95.1% (active). Also, the growth inhibition is -10% in experiment [3] (setting [7]); 98% (active) in experiment [3] (setting [8]); 97.8% (active) in experiment [3] (at 50.0 µM); 18% in experiment [4] (setting [7]); 98% (active) in experiment [4] (setting [8]); 92% (active) in experiment [4] (at 50.0 µM). Further, the growth inhibition in experiment [5] (setting [7]) is 10%; in experiment [5] (setting [8]) it was 98% (active); in experiment [5] (at 50.0 µM), 94.7% (active); in experiment [6] (setting [7]), -8%; in experiment [6] (setting [8]), 99% (active); in experiment [6] (at 50.0 µM), 96.3% (active).
As for `O=C(O)c1ccc2c(c1)CCCC2`, the growth inhibition in experiment [1] (setting [7]) was -154%; in experiment [1] (setting [8]) it was -116%; in experiment [1] (at 50.0 µM), 16.2%; in experiment [2] (setting [7]), -55%; in experiment [2] (setting [8]), -53%; in experiment [2] (at 50.0 µM), 6.3%. In addition, the growth inhibition is -66% in experiment [3] (setting [7]); -58% in experiment [3] (setting [8]); 9.5% in experiment [3] (at 50.0 µM); -60% in experiment [4] (setting [7]); -61% in experiment [4] (setting [8]); 52% in experiment [4] (at 50.0 µM). Further, the growth inhibition was -75% in experiment [5] (setting [7]); -70% in experiment [5] (setting [8]); -12.9% in experiment [5] (at 50.0 µM); -143% in experiment [6] (setting [7]); -101% in experiment [6] (setting [8]); 21.4% in experiment [6] (at 50.0 µM).
